# The whole screen tested about 360,000 compounds, of which about 1,100 (0.31%) were called active. The sample holds actives, similar compounds and a random draw of the others, so the mix is not that of the screen. Unmarked numbers belong to inactive results. No stated cut-off is given here; in the data, active means activity change below about -80%; inconclusive means mostly about -51% to -80%; inactive means weaker than that.
# Target: RAC-alpha serine/threonine-protein kinase (Homo sapiens) (UniProt P31749)
# Experiment: HTS Assay for Inhibitors of Akt Phophorylation: Primary Screen
# Conditions: Neuro2A IGF-stimulated pAkt S473 HTRF, 20 min; at 50 µM, active compounds read low
# Description: The serine/threonine protein kinase Akt (protein kinase B) regulates various cellular processes, including cell survival, growth, proliferation, migration and differentiation. It has been well established that Akt is activated through two essential steps involving membrane translocation and phosphorylation. Cytosolic Akt is recruited to the plasma membrane via the interaction between the PH domain and membrane PIP3 produced by phosphoinositide-3 kinase (PI3K) upon growth factor receptor stimulation. The membrane-Akt interaction results in conformational changes of Akt, enabling its activation through phosphorylation at T308 in the kinase domain and at S473 in the C-terminal hydrophobic motif by PDK1 and mTOR-rictor complex (mTORC2), respectively. […] These findings indicate that S473 phosphorylation, as an important modulator of Akt activation, may be a valuable drug target for cell growth, survival, proliferation and differentiation. These inhibitors also may have significant therapeutic potential with fewer side effects, especially for the conditions involving hyperactive Akt signaling, such as cancer and Alzheimer's disease.
# To this end, a miniaturized assay was developed to be screened against the Molecular Libraries Small Molecule Repository (MLSMR).
# NIH Chemical Genomics Center [NCGC]
# NIH Molecular Libraries Probe Centers Network [MLPCN]
# Assay Submitter (PI): Hee-Yong Kim, National Institute on Alcohol Abuse and Alcoholism
# 3 uL of Neuro2A cell suspension in DMEM containing 0.5% FBS and […] antibiotics mix was plated in a white solid bottom tissue culture-treated 1536-well plate (Greiner Bio-One, Monroe, NC) at 4,500 cells per well and incubated overnight at 37 deg C. 23 nL/well of compound solutions in DMSO was added with Pintool transfer (Kalypsis, San Diego, CA) at single […] final concentration. Then, the cells were stimulated with 1.5 uL of IGF (6 nM final concentration) and incubated at 37 deg C for 20 min. The reaction was terminated by the addition of 1.5 uL blocking reagent mixed with lysis buffer (1:25 correspondingly) provided with HTRF(R) Phospho Akt (Ser473) kit (Cisbio US, Bedford, MA), with following incubation for 50 min at ambient temperature. The detection HTRF conjugates from the kit were prepared according to the protocol, pre-mixed 1:1 prior to dispensing, and 2 uL/well was added with BioRAPTR FRD dispenser (Beckman Coulter). The assay plates were incubated for 24 hours at ambient temperature, and the HTRF fluorescence was measured using Envision plate reader (PerkinElmer) with excitation at 330nm, emission at 615nm (Eu(3)-Cryptate donor signal) and 665nm (d2 acceptor signal). The ratio of […] was calculated for each well.
# On the % scale 0 is the no-effect control and ±100 the full control effect.
row,SMILES,activity change
1,CCOC(=O)C1CCN(C(=O)C2CCN(S(=O)(=O)c3c(C)noc3C)CC2)CC1,inactive
2,COC(=O)C[C@H]1C=C[C@@H](NS(=O)(=O)c2ccc(C)cc2)[C@@H](CO)O1,inactive
3,CCCCOCCCNC(=O)C[C@@H]1C[C@@]2(C(=O)OCC)CCCC=C2N(CCC2=CCCCC2)C1=O,inactive
4,CCN(CC)C(=O)CSc1ncnc2c1cnn2-c1ccccc1,-110% (active)
5,c1ccc(CSc2ncnc3c2sc2nc(N4CCOCC4)c4c(c23)CCCC4)cc1,-92.8% (active)
6,CCc1c(-c2ccc(F)cc2)ncn1Cc1cccc(-c2ccccc2)c1,inactive
7,COc1ccc(C(C(=O)NCc2ccccc2)n2c(=O)c(-c3ccccc3)nc3ccccc32)cc1 (stereo unspecified),inactive
8,CCOC(=O)[C@]12CCCC=C1N(CCC1=CCCCC1)C(=O)[C@H](CC(=O)N1CCCCC1)C2,inactive
9,OCCC#Cc1ccc(N2C(c3ccsc3)=Cc3ccc(F)cc3C2c2c[nH]c3ccccc23)cc1 (stereo unspecified),inactive
10,COc1ccc(OCC(=O)NCCc2ccc(S(N)(=O)=O)cc2)cc1,-119% (active)
11,CCOc1ccc(NC(=O)CCS(=O)(=O)c2cccc3nsnc23)cc1,inactive
12,Cc1nnc(N/N=C/c2ccccn2)[nH]c1=O,inactive
13,CC(=O)Cc1nsc(NC(=O)c2ccc(COc3ccc(C)cc3)o2)n1,inactive
14,C=CCNC(=O)CCCC(=O)NCC=C,-102% (active)
15,COC(=O)C[C@H]1C=C[C@H](NC(=O)c2ccc(F)cc2)[C@@H](CO)O1,inactive
16,COC(=O)c1nc(NC(=O)c2ccc(Cl)cc2)n[nH]1,inactive
17,CN(C)c1ccc(Nc2c3c4c(cccc4n(C)c2=O)C(=O)c2ccccc2-3)cc1,inactive
18,Cc1ccc2c(C)c(C(=O)N3CCN(c4ccncc4)CC3)oc2c1C,inactive
19,NC(=NC(=O)c1ccccc1)N1CCOCC1,inactive
20,CCCc1ccc(-c2csc(NC(=O)Cc3cccs3)n2)cc1,-105% (active)
21,O=C1c2oc3ccccc3c(=O)c2C(c2cccc(O)c2)N1c1ccccn1 (stereo unspecified),inactive
22,Cc1ccc(N(C(=O)CNC(=O)c2ccco2)C(C(=O)NC2CCCC2)c2ccncc2)cc1 (stereo unspecified),inactive
23,CSc1ccccc1-c1nnc(-c2ccc(Cl)cc2)o1,-0.409%
24,CCOC(=O)N1CCN(C(=O)C[C@@H]2C[C@@]3(C(=O)OC)CC(C)(C)CC=C3N(Cc3ccco3)C2=O)CC1,inactive
25,Brc1ccc(-c2csc(N/N=C/c3cccnc3)n2)cc1,inactive
26,CC(OC(=O)c1c(F)cccc1F)C(=O)NCCC1=CCCCC1 (stereo unspecified),inactive

row,SMILES,activity change
1,CC(CN1CCCCC1)OC(=O)c1ccccc1Cl (stereo unspecified),-96.5% (active)
2,COc1ccc(CCNC(=O)COc2ccc3c(c2)OCO3)cc1,inactive
3,COC(=O)[C@@]12C[C@@H](CC(=O)NCCCCc3ccccc3)C(=O)N(CCc3ccc(OC)c(OC)c3)C1=CCC(C)(C)C2,inactive
4,CCCCCc1c(-c2ccc(OC)c(OC)c2)ncn1CCc1ccccc1OC,inactive
5,COc1ccc(C)cc1NC(=O)CCS(=O)(=O)c1cccc2nonc12,16.6%
6,Cc1ccccc1CN1C(=O)CSCC1(C)C(=O)Nc1c(C)cccc1C (stereo unspecified),inactive
7,CCOC(=O)c1sc(NC(=O)CCN2CCOCC2)c(C(=O)OCC)c1C,-80.1% (active)
8,CSCCC(C(=O)NC(C)(C)C)n1c(-c2ccccc2)nc2ccccc21 (stereo unspecified),inactive
9,Cc1ccc(N(Cc2ccccc2O)C(=O)c2ccccc2F)cc1,inactive
10,O=C(c1cc2cc(Br)cc(Br)c2oc1=O)N1CCOCC1,inactive
11,S=C(NCCC1=CCCCC1)Nc1ccccc1,-117% (active)
12,CCC(c1nnnn1C1CCCC1)N(Cc1cccs1)Cc1cc2cccc(C)c2[nH]c1=O (stereo unspecified),-108% (active)
13,CC(C)c1nc(SCC(=O)Nc2cccc(C(=O)O)c2)c2c3c(sc2n1)CCCC3,inactive
14,CCC(C(=O)Nc1c(C)cccc1C)n1c(-c2cc(C)cs2)nc2ccccc21 (stereo unspecified),inactive
15,C=Cc1ccc(C(=O)N2CCCC(CCC(=O)N3CCN(c4ccccn4)CC3)C2)cc1 (stereo unspecified),inactive
16,Cc1ccc(Cl)c(OCC(=O)N2CCc3ccccc3C2)c1,inactive
17,CCn1cc(C(=O)N2CC(C)CC(C)C2)c(=O)c2cc(S(=O)(=O)N3CCCC3)ccc21 (stereo unspecified),inactive
18,Cc1cc(NC(=O)CSc2nc(C(C)C)nc3sc4c(c23)CCC(C)C4)no1 (stereo unspecified),-89.6% (active)
19,Cc1cccc(NC(=O)COC(=O)CCc2ccccc2)c1C,inactive
20,O=C(NCc1ccccc1Cl)c1csc2c1CCCCC2,-106% (active)
21,COc1ccc(C(=O)NC2CCN(C(=O)Nc3ccc(F)cc3)CC2)cc1,inactive
22,O=C(c1ccc2c(c1)N(Cc1ccc(F)cc1)C(=O)c1ccccc1S2(=O)=O)N1CCN(c2ccccn2)CC1,inactive
23,O=C(CCS(=O)(=O)c1cccc2nonc12)NCCc1ccccc1Cl,2.49%
24,Cc1[nH]c(=O)c(C(=O)/C=C/c2ccccc2)c2c1CCCC2,-93.4% (active)
25,Cc1nonc1NC(=O)CSc1nc2ccccc2cc1C#N,inactive

# From PubChem BioAssay AID651550 (National Center for Advancing Translational Sciences (NCATS), 2012)
